Assay outcomes as filed in PubChem BioAssay.
Shown are actives, neighbours in structure and some others; about 2.6% of the full set was active somewhere.
TROY signal inh – inhibitors of TROY-driven NF-kB signaling, primary screen, Q293 LMP1-TROYcd cells, NF-kB luciferase, uHTS; Q293 LMP1-TROYcd NF-kB luciferase reporter, 4 h; inhibition, % at 10 µM; hit rate 0.98% among 360,000; AID 1347056, 2019;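 active = compounds whose plate-normalised and pattern-corrected inhibition of the luciferase reporter signal at the single screening dose is 50% or more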
TWEAK Fn14 block – inhibitors of TWEAK-Fn14 signaling, primary screen, luciferase reporter cells, uHTS | TWEAK-stimulated Fn14 reporter cells, luciferase luminescence, 8 h | inhibition, % at 10 µM | hit rate 2% among 360,000; in the data active = inhibition above about 50%
LMP1 NFkB inh – EBV LMP1-driven NF-kappaB luciferase reporter inhibitors, primary screen, cell-based, luminescence, single point. inhibition, % at 12.5 µM. hit rate 0.69% among 350,000. LMP1-induced NF-kappaB luciferase reporter cells; in the data active = inhibition above about 41%; inconclusive = no clear call, values can overlap the other calls
LGR2 antag – inhibitors of bursicon-induced LGR2 CRE-luciferase signal, primary screen, cell-based, HEK293, CRE-luciferase reporter, bursicon stimulation; hit rate 0.35% among 380,000; inhibition, % at 9.99 µM; Drosophila bursicon receptor LGR2 (rickets); bursicon-stimulated, 4 h;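 active = drop in luminescence signal, shown as inhibition above about 50% in the replicate tests, limit read from the data, passing the limit was not always enough; inconclusive = probably only some replicates passing the limit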;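 note: agonist challenge used bursicon conditioned medium at about half maximal strength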
aDG glyco up – activators of alpha-DG glycosylation, primary screen, uHTS, Pro5-aDG cells, AlphaScreen; alpha-DG glycosylation AlphaScreen (IIH6); 0% Pro5, 100% B10-LARGE cell signal; activation, % at 10 µM; hit rate 0.22% among 360,000; AID 624168, 2012;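 active = activation of at least 8% versus controls, or a plate z-score of at least 8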;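 note: Pro5 are CHO cells carrying HIG-tagged alpha-DG that lacks glycosylation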
HSP90 refold inh – HSP90 inhibitors, primary screen, cell lysate, luminescence | Heat shock protein HSP 90 (rabbit reticulocyte lysate; luciferase refolding) | Rabbit reticulocyte lysate, luciferase refolding luminescence, 3 h | inhibition, % at 5.6 µM | hit rate 0.91% among 290,000;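 active = inhibition above the screen-wide mean plus 3 SD, computed separately per campaign, cut at about 16% in these data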;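 note: inhibitors lower the luminescence because luciferase stays unfolded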
HSP90 inh confirm – HSP90 inhibitors, confirmation, cell lysate, luminescence | inhibition, % at 5.9 µM | rabbit reticulocyte lysate, luciferase refolding luminescence, 3 h | hit rate 64% among 2,300 | shares compounds with HSP90 refold inh; in the data active = inhibition above about 18%
luciferase ctr – firefly luciferase inhibitors, HSP90 counter-screen, confirmation, artefact control for HSP90 inhibitor project, biochemical, luminescence, triplicate. AID 1847, 2009. hit rate 48% among 2,300. inhibition, % at 5.9 µM. purified native firefly luciferase. shares compounds with HSP90 refold inh;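 active = inhibition above the mean inhibition of all tested sample wells plus 3 SD, cut at about 10% in these data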
Target sequence (P08659 whole entry, looked up): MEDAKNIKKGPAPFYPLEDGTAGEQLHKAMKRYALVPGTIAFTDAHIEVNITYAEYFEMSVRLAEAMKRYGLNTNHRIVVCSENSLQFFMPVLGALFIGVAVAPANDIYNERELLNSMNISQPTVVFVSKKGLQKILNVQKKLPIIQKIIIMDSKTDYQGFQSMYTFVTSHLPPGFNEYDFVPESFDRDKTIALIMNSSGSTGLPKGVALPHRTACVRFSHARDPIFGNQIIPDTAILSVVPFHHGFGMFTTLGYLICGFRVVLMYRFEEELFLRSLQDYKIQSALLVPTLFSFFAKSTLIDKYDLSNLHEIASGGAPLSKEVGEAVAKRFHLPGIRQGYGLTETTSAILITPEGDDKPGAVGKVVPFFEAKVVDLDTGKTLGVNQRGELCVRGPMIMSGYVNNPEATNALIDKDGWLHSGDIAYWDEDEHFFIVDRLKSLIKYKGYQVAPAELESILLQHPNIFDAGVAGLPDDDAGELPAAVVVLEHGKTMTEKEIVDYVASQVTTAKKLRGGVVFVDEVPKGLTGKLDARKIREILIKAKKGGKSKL
Large screens that a line does not name were inactive (follow-up assays come after a bar, where shown).

O=S(=O)(c1ccc(F)cc1)N1[C@@H]2CNC[C@H]1C2c1ccc(-c2ccccc2)cc1 (some centres not stated)	none (no result: TROY signal inh, TWEAK Fn14 block, LMP1 NFkB inh, aDG glyco up, HSP90 refold inh)
Cc1ccsc1/C=N\NC(=O)c1n[nH]c2c1CCC2	TWEAK Fn14 block 81, LGR2 antag 78, HSP90 refold inh 20 | HSP90 inh confirm 48 | luciferase ctr 43
Cc1ccccc1-n1c(C)cc(/C=C(\C#N)C(=O)NCC2CCCO2)c1C (configuration not stated)	TROY signal inh 59.0, TWEAK Fn14 block 56.0, HSP90 refold inh 19.6 | HSP90 inh confirm 37.1 | luciferase ctr 25.1
COc1cc2cc(CN(C(=O)NC3CCCCC3)C3CCCC3)c(=O)[nH]c2cc1OC	HSP90 refold inh 22.1 (no result: LGR2 antag) | HSP90 inh confirm inactive | luciferase ctr inactive
COCCNC(=S)NNc1cccc(C(=O)O)c1	HSP90 refold inh 18.2 | HSP90 inh confirm inactive | luciferase ctr inactive
COc1ccc(NC(=O)N(C)C[C@H]2OCCCC[C@H](C)Oc3ccc(NC(=O)c4ccccc4)cc3C(=O)N([C@H](C)CO)C[C@@H]2C)cc1	none (no result: TROY signal inh, TWEAK Fn14 block, LMP1 NFkB inh, aDG glyco up, HSP90 refold inh)
CN(C)c1ccc(/C=C/C=C2/SC(=S)N(c3ccccc3)C2=O)cc1	HSP90 refold inh 34 (no result: LGR2 antag) | HSP90 inh confirm 21 | luciferase ctr 12
Cc1cnc(C=NNC(N)=S)c2cccc(N)c12	none (no result: HSP90 refold inh)
COc1ccccc1NC(=O)N[C@H]1CC[C@H](CCNS(=O)(=O)c2ccc(C)cc2)O[C@H]1CO	none (no result: TROY signal inh, TWEAK Fn14 block, LMP1 NFkB inh, aDG glyco up, HSP90 refold inh)
O=C(NNc1nc2ccccc2o1)c1ccccc1	HSP90 refold inh 20.3 (no result: LMP1 NFkB inh) | HSP90 inh confirm 27.8 | luciferase ctr 19.8
COc1ccc(C(=O)NCCn2ccc3ccccc32)cc1	HSP90 refold inh 60.0 | HSP90 inh confirm 22.1 | luciferase ctr inactive
O=C(NCC[C@@H]1CC[C@@H](NS(=O)(=O)Cc2ccccc2)[C@H](CO)O1)C1CCOCC1	none (no result: TROY signal inh, TWEAK Fn14 block, LMP1 NFkB inh, aDG glyco up, HSP90 refold inh)
CC1=C(CC(=O)c2ccccc2)C(=O)c2ccccc2C1=O	TROY signal inh 68.0, TWEAK Fn14 block 53.8, HSP90 refold inh 17.0 (no result: LGR2 antag) | HSP90 inh confirm inactive | luciferase ctr inactive
CCN(Cc1nc(-c2cccc(C)c2)no1)C(=O)c1ccco1	HSP90 refold inh 21 | HSP90 inh confirm inactive | luciferase ctr inactive
NC(=S)N/N=C/c1ccc(/C=N/NC(N)=S)cc1	none
CC=Cc1ccc2n(c1=O)C[C@H]1[C@H](CO)[C@@H](C(=O)NCCc3ccncc3)[C@@H]2N1CCc1ccccc1 (mixture of isomers)	none (no result: TROY signal inh, TWEAK Fn14 block, LMP1 NFkB inh, aDG glyco up, HSP90 refold inh)
O=C(O)C(=O)/C(=C\c1ccc(Cl)cc1)c1ccc2ccccc2n1	TROY signal inh 53, HSP90 refold inh 22 | HSP90 inh confirm inactive | luciferase ctr inactive
O=C(CSc1ncn(-c2ccccc2)n1)N1CCN(c2ccccc2)CC1	HSP90 refold inh 34.8 (no result: LGR2 antag) | HSP90 inh confirm inactive | luciferase ctr inactive
CCCS(=O)(=O)c1cnc(C2COc3ccccc3O2)nc1N (configuration not stated)	TROY signal inh 80.9, TWEAK Fn14 block 102.1, LMP1 NFkB inh 70.7, LGR2 antag 94.5, HSP90 refold inh 92.6 | HSP90 inh confirm 87.7 | luciferase ctr 80.1
CCCOC1CCCN(C(=O)c2cc(COc3c(F)cccc3F)on2)C1 (configuration not stated)	none
COc1ccc(-c2cn3c(C)c(C(=O)Nc4cccc(C)n4)sc3n2)cc1	HSP90 refold inh 77 | HSP90 inh confirm 73 | luciferase ctr inactive
COC(=O)C1CCCCN1C(=O)c1cc(COc2cccc3cnccc23)on1 (configuration not stated)	none
CCN(CC(=O)O)S(=O)(=O)c1cc(Cl)ccc1Cl	none
CO[C@H]1CN(C)C(=O)c2ccc(NS(=O)(=O)c3ccccc3C)cc2OC[C@H](C)N(C)C[C@H]1C	none (no result: TROY signal inh, TWEAK Fn14 block, LMP1 NFkB inh, aDG glyco up, HSP90 refold inh)
